Only some compounds are listed: those with a hit (about 0.47% of all), similar ones and a draw of the others.
AID inh = blocks human AID cytidine deaminase activity | 91,000 compounds, 0.32% hits | AID deamination FRET fluorescence, UDG-coupled, 4 h | Q9GZX7 | Potency, µM (doses to about 115 µM), actives largely listed as inhibitors; note: nearly all actives have a fitted effect of over 25% in size
Target sequence (Q9GZX7 whole entry, looked up): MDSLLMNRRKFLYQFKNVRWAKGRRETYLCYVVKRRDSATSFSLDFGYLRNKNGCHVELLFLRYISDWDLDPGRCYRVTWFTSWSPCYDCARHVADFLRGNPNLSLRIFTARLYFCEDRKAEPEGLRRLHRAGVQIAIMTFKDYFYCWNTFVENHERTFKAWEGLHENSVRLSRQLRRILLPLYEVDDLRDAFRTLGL
UDG counterscr = UDG inhibition counter-screen. AID 1347430. Potency, µM (series often up to 115 µM), for inactives: at the highest dose activity change, negative = inhibition, hits mostly inhibitors. FRET deamination/UDG coupled assay, UDG read, 4 h. 91,000 compounds, 0.14% hits; note: nearly all actives have a fitted effect of over 65% in size
Starred values were filed as active, the others as inactive; i = inactive; ? = inconclusive; [ ] = dose if it differs, or a comment. Calls come from the whole dose curve; as a rule, active = well fitted curve in the direction sought with a large enough effect; inconclusive = small, poorly fitted or top-dose-only effect, or another doubt; inactive = no such curve, though single readings can be large; an effect the other way counts as inactive or inconclusive. % is set by controls: 0 for no effect and ±100 for the full control effect; potency is the fitted concentration of half-maximal effect.

SMILES	AID inh	UDG counterscr
CCC(Sc1nc2c(sc3ccccc32)c(=O)n1CCc1ccc(OC)c(OC)c1)C(=O)N(CC)CC (centres undefined)	32µM*	-18%
COc1ccc(-c2nnc3c(C(=O)Nc4cccc5ccccc45)cccn23)cc1	i	6%
Cc1ccc(C(C)NC(=O)Nc2ccc(Cl)cc2F)c(C)c1 (centres undefined)	14µM*	1%
Cn1ccnc1C(=O)c1ccc(NC(=O)C(=O)NC2CCCCC2)cc1	i	9%
CC(OC(=O)Cc1n[nH]c(=O)c2ccccc12)C(=O)c1ccc2c(c1)CCC2 (centres undefined)	i	-10%
CC(=O)N1CCc2c(sc3c2c(=O)n(Cc2ccccc2)c(=O)n3Cc2ccc(Cl)cc2)C1	i	1%
CCOc1cc(/C=C/C(=O)c2ccc(C)cc2)cc(Cl)c1O	i	8%
CN(CC(=O)Nc1cc2[nH]c(=O)[nH]c2cc1Br)Cc1ccccc1N1CCCC1	i	2%
Cc1ccc(OCC(=O)N(Cc2nc(-c3ccccc3)no2)C(C)C)cc1C	i	0%
CCCn1cc(S(=O)(=O)c2ccc(C)cc2)c(=O)c2cc(OC)c(OC)cc21	i	-6%
Cc1ccc(C(=O)c2cn(Cc3ccccc3F)c3cc4c(cc3c2=O)OCCO4)cc1	?	-12%
Cc1ccc(C)c(OCC(=O)Nc2ccc(Br)cc2C(=O)O)c1	56µM*	2%
Cc1nnc2sc(-c3cccc(NC(=O)C(C)(C)C)c3)nn12	i	-14%
CCc1ccc(C(=O)c2cn(Cc3ccc(F)cc3)c3cc(OC)c(OC)cc3c2=O)cc1	35µM*	-24%
COc1c(Cl)cc(C(=O)N(Cc2ccc(C)o2)C2CCS(=O)(=O)C2)cc1Cl (centres undefined)	i	89µM*
Cc1cccc(-n2cc(-c3ccccc3)c3c(N4CCC(C)CC4)ncnc32)c1	?	-4%[57.5 µM]
CCCCn1cnc2c1c(=O)n(CC(=O)NC1CCC(C)CC1)c(=O)n2CCC (centres undefined)	i	3%
CCCN(CCC)CCNC(=O)c1cc2c(-c3ccc(Cl)cc3)nn(C)c2s1	?	-23%[57.5 µM]
Brc1ccc(-c2noc(-c3cc(-c4ccco4)n[nH]3)n2)cc1	i	-5%
CC(=O)N1CCN(c2ncnc3c2c(-c2ccccc2)cn3-c2cccc(C)c2)CC1	?	79µM*
COc1cccc(-c2nc(CS(=O)CC(=O)N3CCN(c4cccc(C(F)(F)F)c4)CC3)c(C)o2)c1 (centres undefined)	45µM*	-14%[57.5 µM]
O=c1cc(CSc2nnnn2-c2ccccc2)c2ccc(O)cc2o1	i	1%
Cn1c(SCc2ccc(F)cc2)nc2ccc(C(=O)NCc3ccc(Cl)cc3)cc21	?	-12%
O=C(/C(Br)=C\Nc1ccc(F)cc1)C(F)(F)F	i	8%
CN(CC(=O)NC(N)=O)C1CCCCCC1	i	3%
SMILES	AID inh	UDG counterscr
O=C1CSC(c2cccc(Br)c2)N1c1cccc(C(F)(F)F)c1 (centres undefined)	i	4%
COc1ccc(N(C)C(=O)c2cc3c(s2)-c2ccccc2OC3)cc1	45µM*	-9%
Cc1cccc(OCCCSc2nc(-c3ccc(C(C)(C)C)cc3)nc3cc(=O)[nH]n23)c1C	?	-21%
O=S(=O)(c1ccc(-c2csc(NC3CCCC3)n2)cc1)N1CCCC1	i	-8%
Cc1ccc2nc(C)c(C(=O)N3CCN(S(=O)(=O)c4ccccc4)CC3)cc2c1	i	-2%
Cc1ccc(C(=O)NCC(C)(C)CNC(=O)c2ccc(C)c(C)c2)cc1C	i	11%
CCOC(=O)c1cc2cc(NC(=O)C3CC(=O)Nc4ccccc43)ccc2s1 (centres undefined)	i	7%
CCOC(=O)c1sc2nc(C(C)N3CCC(C)CC3)[nH]c(=O)c2c1C (centres undefined)	i	-6%
Cn1c(SCc2ccc(F)cc2)nc2ccc(C(=O)NCc3ccc(F)cc3)cc21	28µM*	1%
O=C1c2ccccc2-c2ccccc21	i	0%
O=C(CSc1nccn1-c1ccc(Cl)cc1)Nc1ccc(Cl)c(Cl)c1	i	-5%
NC(=O)c1ccc(CNc2cnc3ccccc3n2)cc1	i	-3%
CC1CCCCN1C(=O)CSc1nc2ccccc2nc1Cc1ccccc1 (centres undefined)	50µM*	-19%
Cc1ccc(CN2CCC(CNc3ncnc4onc(-c5ccc(Cl)cc5)c34)CC2)cc1	i	2%
CCCCC(=O)Nc1oc2c(C)cccc2c(=O)c1-c1cc(OC)c(OC)c(OC)c1	i	-4%
Cc1ccc(C2c3c(-c4cc(C)cc(C)c4O)n[nH]c3C(=O)N2CCCO)cc1 (centres undefined)	i	4%
Cc1cc(-c2nnn(CC(=O)NC(N)=O)n2)ccc1F	i	-1%
O=C(c1ccc2c(Cl)c3c(nc2c1)CCCC3)N1CCN(c2ccc(Cl)cc2)CC1	i	1%
Cc1cc(C)cc(OCC(=O)N(Cc2cccs2)c2ccc(Cl)cc2)c1	22µM*	-5%
ClCc1coc(-c2ccc(Cl)cc2)n1	i	-2%
CCN1c2cc(C)ccc2-n2cccc2C12CCN(C(=O)Nc1cc(OC)c(OC)c(OC)c1)CC2	?	89µM*
COc1cc(NC(=O)CC(c2ccc(C)cc2)N2Cc3ccccc3C2=O)cc(OC)c1 (centres undefined)	45µM*	-24%
N#Cc1ccc(COC(=O)c2ccc3ccccc3n2)cc1	i	0%
CCOC(=O)C(C)Oc1ccc2c(=O)c(Oc3ccc(C(=O)OC)cc3)c(C)oc2c1 (centres undefined)	i	3%
O=C(c1ccc2c(Cl)c3c(nc2c1)CCCC3)N1CCN(c2cccc(C(F)(F)F)c2)CC1	i	1%
SMILES	AID inh	UDG counterscr
COc1cc2c(=O)c(S(=O)(=O)c3ccc(C)cc3)cn(Cc3cccc(C)c3)c2cc1OC	40µM*	-19%
O=C(c1ccccc1O)N1CCN(S(=O)(=O)c2ccc3ccccc3c2)CC1	i	4%
COc1ccc(-c2c3c(=O)n(C)c(=O)n(C)c3c3n2-c2ccccc2NC3c2ccccc2OC)cc1 (centres undefined)	?	79µM*
COc1ccc(-c2csc(N3N=C(C)CC3c3cc(OC)c(OC)c(OC)c3)n2)cc1 (centres undefined)	?	89µM*
O=c1c2c(nc3nc(NCc4c(Cl)cccc4Cl)[nH]n13)CCC2	i	8%
CCOc1ccc(NC(=O)CSC2=C(C#N)C(c3ccc(Cl)cc3)C3=C(CCCC3=O)N2)cc1 (centres undefined)	i	-1%
CCOC(=O)N1CCc2c(sc(NCc3ccc(N(C)C)cc3)c2C(=O)Nc2ccc(OC)cc2)C1	50µM*	-29%
Cc1ccc(CSC2=Nc3ccccc3C3=NC(CCC(=O)NCc4cccs4)C(=O)N23)cc1 (centres undefined)	89µM*	-1%
CCc1cccc(NC(c2nnc(-c3ccccc3)o2)c2ccc(F)cc2Cl)c1 (centres undefined)	?	79µM*
O=C(C1CC1)N(Cc1ccc2c(c1)CN(S(=O)(=O)c1cc(F)cc(F)c1)CCO2)c1ccccc1	i	-4%
Cc1nn2c(=O)cc(COC(=O)c3ccc(NC(=O)C4CCCCC4)cc3)nc2s1	45µM*	-14%
